Active and inactive are the calls of the source. Unless noted, the call rests on the fitted dose curve.
The molecules below were run against Thyrotropin-releasing hormone receptor (Homo sapiens) (UniProt P34981) (assay: qHTS assay to identify small molecule antagonists of the thyrotropin-releasing hormone receptor (TRHR) signaling pathway (AID 1346877; active means well fitted inhibition curve with a large enough effect in the repeat runs, not every such curve was filed as active)). Conditions: TRHR-HEK293, TRH-induced calcium fluorescence, antagonist mode; series mostly up to 51.3 µM.
Outline: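 HEK293/TRHR cells, 18 h, 37 °C; Ca2+ dye 2 h; cpd 5 min RT; TRH 1 nM final; fluorescence read 3 min, 1 s intervals; 15 concs, triplicate.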

Sequence of Thyrotropin-releasing hormone receptor (Homo sapiens) (P34981 whole entry, looked up): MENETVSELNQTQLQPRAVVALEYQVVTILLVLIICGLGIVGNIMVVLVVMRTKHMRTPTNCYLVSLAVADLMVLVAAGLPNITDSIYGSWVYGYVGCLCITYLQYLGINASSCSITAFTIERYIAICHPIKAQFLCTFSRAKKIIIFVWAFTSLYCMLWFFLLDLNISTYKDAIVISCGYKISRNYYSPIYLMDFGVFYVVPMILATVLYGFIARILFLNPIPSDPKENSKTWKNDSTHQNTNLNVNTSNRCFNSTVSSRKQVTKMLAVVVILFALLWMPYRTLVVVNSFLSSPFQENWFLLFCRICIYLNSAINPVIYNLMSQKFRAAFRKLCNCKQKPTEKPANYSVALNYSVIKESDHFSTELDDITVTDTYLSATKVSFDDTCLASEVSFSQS

**Q.** Which outcome does the source give for `CC(=O)CCC=C(C)C` here?
**A.** inactive

**Q.** Which outcome does the source give for `N[C@H](Cc1c[nH]c2ccccc12)C(=O)O` here?
**A.** inactive

**Q.** For `COc1ccc(C)cc1N`, which outcome is on record?
**A.** inactive

**Q.** How did the outcome turn out when `CCCCCCCO` was run?
**A.** inactive

**Q.** `OCc1ccccc1` was tested. Which outcome did it give?
**A.** inactive

**Q.** How did the outcome turn out when `O=C1c2ccccc2CCc2ccccc21` was run?
**A.** inactive

**Q.** Which outcome does the source give for `CCCCCCCCCCCCCCCC(=O)OC(C)C` here?
**A.** inactive

**Q.** `CC(=O)c1ccc(O)cc1` was tested. Which outcome did it give?
**A.** inactive

**Q.** How did the outcome turn out when `O=C(O)CCCCCCCCC(=O)O` was run?
**A.** inactive

**Q.** For `O=C(O)Cn1c(=O)n(Cc2ccc(Br)cc2F)c(=O)c2ccc(Cl)cc21`, which outcome is on record?
**A.** inactive

**Q.** With `CCCOC(=O)c1ccccc1` as the molecule, how does the outcome read?
**A.** inactive

**Q.** `COc1ccc(CCC(C)=O)cc1` was tested. Which outcome did it give?
**A.** inactive

**Q.** For `CCCCC(C=O)CC` (stereo unspecified), which outcome is on record?
**A.** inactive

**Q.** `CC(C)(C)c1cc(Cc2cc(C(C)(C)C)c(O)c(C(C)(C)C)c2)cc(C(C)(C)C)c1O` was tested. Which outcome did it give?
**A.** inactive

**Q.** Which outcome does the source give for `O=C1C(c2[nH]c3ccccc3c2O)=Nc2ccccc21` here?
**A.** inactive

**Q.** Which outcome does the source give for `CSc1ccc(Cl)cc1` here?
**A.** inactive

**Q.** How did the outcome turn out when `CCO[Si](CCCN)(OCC)OCC` was run?
**A.** inactive

**Q.** For `CC(C)(Oc1ccc(CCNC(=O)c2ccc(Cl)cc2)cc1)C(=O)O`, which outcome is on record?
**A.** inactive

**Q.** Which outcome does the source give for `NCCNCCN` here?
**A.** inactive

**Q.** How did the outcome turn out when `CCCCCCCC=O` was run?
**A.** inactive

**Q.** Which outcome does the source give for `CCNC(=S)NCC` here?
**A.** inactive

**Q.** For `O=C(O)/C=C/C(=O)O`, which outcome is on record?
**A.** inactive

**Q.** `c1ccc(Oc2ccccc2)cc1` was tested. Which outcome did it give?
**A.** inactive

**Q.** For `Nc1nc(N)nc(-c2ccccc2)n1`, which outcome is on record?
**A.** inactive

**Q.** `CN(C)c1ccc(O)c2c1C[C@H]1C[C@H]3[C@H](N(C)C)C(=O)C(C(N)=O)=C(O)[C@@]3(O)C(=O)C1=C2O` was tested. Which outcome did it give?
**A.** inactive

**Q.** With `O=C1CCCC1` as the molecule, how does the outcome read?
**A.** inactive

**Q.** Which outcome does the source give for `CC(C)CC(=O)CC(C)CC(C)C` (stereo unspecified) here?
**A.** inactive

**Q.** With `N#Cc1ccccc1` as the molecule, how does the outcome read?
**A.** inactive

**Q.** Which outcome does the source give for `Cc1ccc2ncccc2c1` here?
**A.** inactive

**Q.** Which outcome does the source give for `CCCCCCCCCCCCCCCCO` here?
**A.** inactive

**Q.** How did the outcome turn out when `CC(=O)OC1CC(C)OC(C)O1` (stereo unspecified) was run?
**A.** inactive

**Q.** For `CC(C)CCCCCCCOC(=O)CCCCC(=O)OCCCCCCCC(C)C`, which outcome is on record?
**A.** inactive

**Q.** With `OC1C(O)C(O)C(O)C(O)C1O` (stereo unspecified) as the molecule, how does the outcome read?
**A.** inactive

**Q.** For `C=C(C)CNCC`, which outcome is on record?
**A.** inactive

**Q.** For `CC1(C)CC(N)CC(C)(CN)C1` (stereo unspecified), which outcome is on record?
**A.** inactive

**Q.** For `CC(=O)OCc1ccccc1`, which outcome is on record?
**A.** inactive

**Q.** With `NCCCCCCN` as the molecule, how does the outcome read?
**A.** inactive

**Q.** How did the outcome turn out when `CCO[Si](CCC#N)(OCC)OCC` was run?
**A.** inactive

The molecules below were run against Thyrotropin-releasing hormone receptor (Homo sapiens) (UniProt P34981) (assay: qHTS assay to identify small molecule agonists of the thyrotropin-releasing hormone receptor (TRHR) signaling pathway (AID 1346891;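 further: HEK293 cells expressing TRHR with calcium dye readout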)). Conditions: TRHR-HEK293 calcium fluorescence, agonist mode; series mostly up to 57.6 µM.
Outline: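 Cells: TRHR-Hek293, seeded and incubated 18 h. Dye loading: 2 h at 37 °C. Compound added from DMSO stock by pin tool. Read-out: kinetic calcium fluorescence over 3 min.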

**Q.** `CC(=O)CCC=C(C)C` was tested. Which outcome did it give?
**A.** inactive

**Q.** How did the outcome turn out when `N[C@H](Cc1c[nH]c2ccccc12)C(=O)O` was run?
**A.** inactive

**Q.** `COc1ccc(C)cc1N` was tested. Which outcome did it give?
**A.** inactive

**Q.** With `CCCCCCCO` as the molecule, how does the outcome read?
**A.** inactive

**Q.** How did the outcome turn out when `OCc1ccccc1` was run?
**A.** inactive

**Q.** How did the outcome turn out when `O=C1c2ccccc2CCc2ccccc21` was run?
**A.** inactive

**Q.** How did the outcome turn out when `CCCCCCCCCCCCCCCC(=O)OC(C)C` was run?
**A.** inactive

**Q.** Which outcome does the source give for `CC(=O)c1ccc(O)cc1` here?
**A.** inactive

**Q.** For `O=C(O)CCCCCCCCC(=O)O`, which outcome is on record?
**A.** inactive

**Q.** Which outcome does the source give for `O=C(O)Cn1c(=O)n(Cc2ccc(Br)cc2F)c(=O)c2ccc(Cl)cc21` here?
**A.** inactive

**Q.** For `CCCOC(=O)c1ccccc1`, which outcome is on record?
**A.** inactive

**Q.** With `COc1ccc(CCC(C)=O)cc1` as the molecule, how does the outcome read?
**A.** inactive

**Q.** With `CCCCC(C=O)CC` (stereo unspecified) as the molecule, how does the outcome read?
**A.** inactive

**Q.** For `CC(C)(C)c1cc(Cc2cc(C(C)(C)C)c(O)c(C(C)(C)C)c2)cc(C(C)(C)C)c1O`, which outcome is on record?
**A.** inactive

**Q.** For `O=C1C(c2[nH]c3ccccc3c2O)=Nc2ccccc21`, which outcome is on record?
**A.** inactive

**Q.** With `CSc1ccc(Cl)cc1` as the molecule, how does the outcome read?
**A.** inactive

**Q.** With `CCO[Si](CCCN)(OCC)OCC` as the molecule, how does the outcome read?
**A.** inactive

**Q.** `CC(C)(Oc1ccc(CCNC(=O)c2ccc(Cl)cc2)cc1)C(=O)O` was tested. Which outcome did it give?
**A.** inactive

**Q.** `NCCNCCN` was tested. Which outcome did it give?
**A.** inactive

**Q.** For `CCCCCCCC=O`, which outcome is on record?
**A.** inactive

**Q.** With `CCNC(=S)NCC` as the molecule, how does the outcome read?
**A.** inactive

**Q.** With `O=C(O)/C=C/C(=O)O` as the molecule, how does the outcome read?
**A.** inactive

**Q.** Which outcome does the source give for `c1ccc(Oc2ccccc2)cc1` here?
**A.** inactive

**Q.** For `Nc1nc(N)nc(-c2ccccc2)n1`, which outcome is on record?
**A.** inactive

**Q.** `CN(C)c1ccc(O)c2c1C[C@H]1C[C@H]3[C@H](N(C)C)C(=O)C(C(N)=O)=C(O)[C@@]3(O)C(=O)C1=C2O` was tested. Which outcome did it give?
**A.** inactive

**Q.** Which outcome does the source give for `O=C1CCCC1` here?
**A.** inactive

**Q.** `CC(C)CC(=O)CC(C)CC(C)C` (stereo unspecified) was tested. Which outcome did it give?
**A.** inactive

**Q.** How did the outcome turn out when `N#Cc1ccccc1` was run?
**A.** inactive

**Q.** For `Cc1ccc2ncccc2c1`, which outcome is on record?
**A.** inactive

**Q.** `CCCCCCCCCCCCCCCCO` was tested. Which outcome did it give?
**A.** inactive

**Q.** How did the outcome turn out when `CC(=O)OC1CC(C)OC(C)O1` (stereo unspecified) was run?
**A.** inactive

**Q.** How did the outcome turn out when `CC(C)CCCCCCCOC(=O)CCCCC(=O)OCCCCCCCC(C)C` was run?
**A.** inactive

**Q.** `OC1C(O)C(O)C(O)C(O)C1O` (stereo unspecified) was tested. Which outcome did it give?
**A.** inactive

**Q.** Which outcome does the source give for `C=C(C)CNCC` here?
**A.** inactive

**Q.** How did the outcome turn out when `CC1(C)CC(N)CC(C)(CN)C1` (stereo unspecified) was run?
**A.** inactive

**Q.** For `CC(=O)OCc1ccccc1`, which outcome is on record?
**A.** inactive

**Q.** With `NCCCCCCN` as the molecule, how does the outcome read?
**A.** inactive

**Q.** With `CCO[Si](CCC#N)(OCC)OCC` as the molecule, how does the outcome read?
**A.** inactive
